Measured values reported in PubChem BioAssay AID1159580 (chemical genetic matrix, 2015).
In all, about 5,500 compounds went through this assay and about 2,000 (36%) were called active. Roughly 18% stayed inconclusive and do not appear here. Cut-off read from the data, not from the text of the source: active = normalized growth mostly below about 0.91 (no sharp cut-off); inconclusive = no clear call, values can overlap the other calls; inactive = mostly above about 0.92. The list shows a part of the results.

Assay: chemical genetic growth profiling, strain panel (AID 1159580);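 note: tested at 20 µM; growth read once vehicle control cultures reached saturation at 30 °C; 1 = growth at the plate median or of vehicle wells; lower values mean less growth of the strain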
Details: S. cerevisiae deletion strains, growth OD

Measured: normalized growth

C=CCc1ccc(OC)cc1
inactive: locus YAL021C, strain ccr4, active compounds read low 0.982 | locus YAL026C, strain drs2, active compounds read low 1.03 | locus YAL030W, strain snc1, active compounds read low 1 | locus YBL061C, strain skt5, active compounds read low 1.01 | locus YBR009C, strain hhf1, active compounds read low 1.01 | locus YBR023C, strain chs3, active compounds read low 1.01 | locus YBR171W, strain sec66, active compounds read low 1.01 | locus YBR231C, strain swc5, active compounds read low 1.02 | locus YBR279W, strain paf1, active compounds read low 0.995 | locus YCL011C, strain gbp2, active compounds read low 0.988 | locus YCL016C, strain dcc1, active compounds read low 1 | locus YCL069W, strain vba3, active compounds read low 0.999 | locus YCR088W, strain abp1, active compounds read low 1.01 | locus YDL005C, strain med2, active compounds read low 1.02 | locus YDL040C, strain nat1, active compounds read low 0.999 | locus YDR001C, strain nth1, active compounds read low 1 | locus YDR069C, strain doa4, active compounds read low 1.01 | locus YDR137W, strain rgp1, active compounds read low 0.994 | locus YDR159W, strain sac3, active compounds read low 1.06 | locus YDR195W, strain ref2 1 | locus YDR297W, strain sur2, active compounds read low 1.04 | locus YDR334W, strain swr1, active compounds read low 1.01 | locus YDR335W, strain msn5, active compounds read low 0.996 | locus YDR392W, strain spt3, active compounds read low 0.919 | locus YEL003W, strain gim4, active compounds read low 1.01 | locus YEL037C, strain rad23, active compounds read low 1.01 | locus YEL061C, strain CIN8 (second series), active compounds read low 0.995 | locus YER015W, strain faa2, active compounds read low 1.01 | locus YER016W, strain bim1, active compounds read low 1.01 | locus YER111C, strain swi4, active compounds read low 1 | locus YER155C, strain BEM2 (second series), active compounds read low 1.04 | locus YFR010W, strain ubp6, active compounds read low 1.03 | locus YGL167C, strain pmr1, active compounds read low 1.01 | locus YGL173C, strain kem1, active compounds read low 1.03 | locus YGL227W, strain vid30, active compounds read low 1.01 | locus YGL240W, strain doc1, active compounds read low 1.02 | locus YGL253W, strain hxk2, active compounds read low 1.02 | locus YHR013C, strain ard1, active compounds read low 1.01 | locus YHR027C, strain rpn1, active compounds read low 1.01 | locus YHR030C, strain SLT2, active compounds read low 1 | locus YHR079C, strain IRE1, active compounds read low 0.989 | locus YHR142W, strain chs7, active compounds read low 0.992 | locus YJL092W, strain hpr5, active compounds read low 1.01 | locus YJL095W, strain BCK1 (second series), active compounds read low 1.01 | locus YJL095W, strain BCK1, active compounds read low 0.995 | locus YJL115W, strain asf1, active compounds read low 1.01 | locus YJL129C, strain trk1, active compounds read low 1.03 | locus YJL154C, strain vps35, active compounds read low 1 | locus YJL164C, strain tpk1, active compounds read low 0.98 | locus YJL166W, strain qcr8, active compounds read low 1.01 | locus YJL187C, strain SWE1, active compounds read low 0.997 | locus YJR066W, strain TOR1, active compounds read low 0.939 | locus YKL160W, strain elf1, active compounds read low 0.979 | locus YKR026C, strain gcn3, active compounds read low 1.01 | locus YKR091W, strain srl3, active compounds read low 1 | locus YLL001W, strain dnm1, active compounds read low 0.996 | locus YLL026W, active compounds read low 1.02 | locus YLL041C, strain sdh2, active compounds read low 1 | locus YLR027C, strain aat2, active compounds read low 1.02 | locus YLR113W, strain HOG1, active compounds read low 0.992 | locus YLR221C, strain rsa3, active compounds read low 1.03 | locus YLR258W, strain gsy2, active compounds read low 0.999 | locus YLR262C, strain YPT6 (second series), active compounds read low 0.992 | locus YLR320W, strain mms22, active compounds read low 1.03 | locus YLR342W, strain FKS1, active compounds read low 1.01 | locus YLR357W, strain rsc2, active compounds read low 1.01 | locus YLR370C, strain arc18, active compounds read low 0.995 | locus YLR384C, strain iki3, active compounds read low 1.01 | locus YML120C, strain ndi1, active compounds read low 0.986 | locus YMR058W, strain fet3, active compounds read low 1.02 | locus YMR125W, strain sto1, active compounds read low 0.967 | locus YMR129W, active compounds read low 1.02 | locus YMR205C, strain PFK2, active compounds read low 0.999 | locus YMR231W, strain pep5, active compounds read low 1.01 | locus YNL071W, strain lat1, active compounds read low 0.991 | locus YNL183C, strain NPR1, active compounds read low 0.909 | locus YNL209W, strain ssb2, active compounds read low 0.992 | locus YNL248C, strain rpa49, active compounds read low 0.952 | locus YNL322C, strain KRE1 (second series), active compounds read low 1 | locus YNR049C, strain mso1, active compounds read low 1 | locus YOR001W, strain rrp6, active compounds read low 1.02 | locus YOR070C, strain gyp1, active compounds read low 1.02 | locus YOR080W, strain dia2, active compounds read low 1.02 | locus YOR083W, strain WHI5, active compounds read low 0.974 | locus YOR106W, strain vam3, active compounds read low 0.988 | locus YOR231W, strain MKK1, active compounds read low 1 | locus YOR265W, strain rbl2, active compounds read low 1 | locus YOR270C, strain vph1, active compounds read low 1.04 | locus YOR290C, strain snf2, active compounds read low 0.956 | locus YPL051W, strain arl3, active compounds read low 1.01 | locus YPL078C, strain atp4, active compounds read low 0.96 | locus YPL106C, strain sse1, active compounds read low 1 | locus YPL240C, strain hsp82, active compounds read low 1.02 | locus YPL256C, strain CLN2, active compounds read low 1
